Measured values from PubChem BioAssay AID1814 (Broad Institute, 2009).
Hit rate of the full screen: of about 300,000 compounds, about 22,000 (7.3%) were called active. Not shown: some 2% with an inconclusive outcome. No stated cut-off is given here; in the data, active means activity score below about -60%; inconclusive means mostly about -28% to -61%; inactive means positive scores. The sample as a whole holds a higher share of actives than the screen did.

Assay: Activators via SNCA 5'UTR binding, MLPCN (AID 1814)
Settings: alpha-synuclein 5'UTR reporter, activators screen; active compounds read low; tested at 7.5 µM

| SMILES | activity score |
| --- | --- |
| COc1ccc(Br)cc1C(=O)NC(=S)Nc1cc(-c2nc3ccccc3[nH]2)ccc1C | -86.2% (active) |
| Cc1ccc(/C=N/NC(=S)NC2CCCCC2)o1 | -135% (active) |
| CCc1c(C)sc(NC(=O)c2cccs2)c1C(N)=O | -151% (active) |
| S=c1[nH]nc(-c2cccnc2)n1/N=C/C(Cl)=C\c1ccccc1 | -177% (active) |
| Cc1sc(NC(=O)C2=COCCO2)c(C#N)c1C | -110% (active) |
| FC(F)(F)c1ccnc(Oc2ccc(C3=NCCS3)cc2)c1 | -169% (active) |
| O=C(CCc1ccccc1)Nc1cccc(-c2nnc(-c3ccco3)o2)c1 | -74.1% (active) |
| COC(=O)c1sc(NC(=O)c2csc3c2CCCC3)nc1C | -228% (active) |
| Cc1nc2ccccc2cc1OCc1ccc(F)cc1 | -71.1% (active) |
| CCCc1cc(C(=O)Nc2ccc(C(=O)OC)cc2)cs1 | -74% (active) |
| Cc1ccnc(NC(=O)c2ccoc2C)c1 | -147% (active) |
| CCn1ccnc1CN(C)Cc1nc(-c2ccc3c(c2)OCO3)no1 | -80.6% (active) |
| Nn1c(SCc2ccccc2)nnc1C1CCCCC1 | -110% (active) |
| COc1ccc(Nc2nnc(C)c3ccccc23)cc1 | -67.1% (active) |
| O=C(CSC1=NCCS1)Nc1nc(-c2ccccc2)cs1 | -83% (active) |
| CCC(=O)Oc1cccc(C(=O)Nc2ccc(-c3nnc(-c4ccco4)o3)cc2)c1 | -227% (active) |
| COc1ccccc1N1CCN(/N=C/c2ccc(O)cc2O)CC1 | -147% (active) |
| COc1ccc(Cc2n[nH]c(=S)n2NC(=O)Nc2ccc(C)cc2)cc1 | -75.9% (active) |
| C[C@@H]1C[C@@H]2O[C@H]2/C=C\C=C\C(=O)Cc2c(Cl)c(O)cc(O)c2C(=O)O1 | -113% (active) |
| CCOc1ccc2nc(Nc3nc4ccc(NC(C)=O)cc4s3)sc2c1 | -88.4% (active) |
| CCOc1ccc(C(=O)Nc2nccs2)cc1[N+](=O)[O-] | -123% (active) |
| Nc1nonc1-n1nnc(C(=O)N/N=C/c2cc(Br)ccc2O)c1CSC1=NCCS1 | 94.1% (inactive) |
| O=[N+]([O-])c1cc(Br)c(O)c(/C=N/Nc2nc3ccccc3s2)c1 | -87.6% (active) |
| Cc1c(C(=O)OC(C)C)sc(NC(=O)c2cccnc2)c1C#N | -80.1% (active) |
| CSc1nc(N(C)NC(=O)c2cccc(C)c2)c2ccccc2n1 | 114% (inactive) |
| Oc1ccc(CNc2ccccc2O)cc1 | -62.2% (active) |

| SMILES | activity score |
| --- | --- |
| Cc1ccc(-c2csc(NC(=O)Cc3cccs3)n2)cc1C | -200% (active) |
| COc1cc(/C=C2/C(=O)ON=C2C)ccc1OCc1cccc(F)c1 | -149% (active) |
| Cn1c(CCCOc2ccc(Cl)cc2Cl)n[nH]c1=S | -63.6% (active) |
| COc1cccc2sc(Nc3nc(C)c(C(C)=O)s3)nc12 | -179% (active) |
| Cc1ccc(N)cc1-n1c(C)ccc1C | -77.6% (active) |
| N#Cc1cccc(NC(=O)COC(=O)c2ccccc2C(=O)c2ccc(Cl)c([N+](=O)[O-])c2)c1 | -63.7% (active) |
| CCCCNc1ccc(C(=O)Nc2cccc(C)n2)cc1[N+](=O)[O-] | -102% (active) |
| Brc1ccccc1/C=N/Nc1nc2ccccc2o1 | -126% (active) |
| COc1ccc(C2Nc3ccccc3C(=O)N2c2ccc(Cl)cc2)cc1Cn1cc([N+](=O)[O-])cn1 (centres undefined) | -111% (active) |
| CC(=O)Nc1cccc(-c2cnc3ccccc3n2)c1 | -207% (active) |
| COc1ccccc1NC(=O)c1ccc(C)s1 | -227% (active) |
| CCC(C)(C)c1ccc(Oc2ccc(NC(=O)COC(=O)C3=COCCO3)cc2)cc1 | 90.6% (inactive) |
| N=c1c2c3c(sc2nc2n1CCCCC2)CCCC3 | -89.5% (active) |
| COc1ccc(COC(=O)c2n[nH]c3ccccc23)cc1F | -96.4% (active) |
| CC(=O)c1sc(NC(=O)c2ccc(C)cc2)nc1C | -112% (active) |
| CC(C)(C)NC(=O)Cn1nnc(-c2ccccc2Cl)n1 | -117% (active) |
| CN(C)c1ccc(-c2nnc(-c3cccnc3)o2)cc1 | -195% (active) |
| Nc1ccccc1/C=N\N=C/c1ccccc1N | -112% (active) |
| COc1ccc(C(C#N)Nc2ccc(C)cc2)cc1 (centres undefined) | -61.8% (active) |
| Cc1ccc(C2CC(c3cccc(NS(C)(=O)=O)c3)=NN2S(C)(=O)=O)cc1 (centres undefined) | -70.6% (active) |
| O=C(NC1CC1)c1ccc(-c2ccccc2)cc1 | -142% (active) |
| Cc1csc(NC(=O)Nc2ccccc2[N+](=O)[O-])n1 | -255% (active) |
| Cc1ccc(SCC(=O)c2cc(C)c(OC(=S)N(C)C)c(C)c2)cc1 | -155% (active) |
| O=[N+]([O-])/C=C/c1ccc2c(ccn2Cc2ccccc2)c1 | 84.5% (inactive) |
| Oc1ccc(/C=N/NC2=NCCCCC2)c(O)c1 | -141% (active) |
| Cc1ccc(CSc2nc3[nH]ncc3c(=O)[nH]2)cc1 | -78% (active) |

| SMILES | activity score |
| --- | --- |
| Brc1ccc2c(c1)[C@H]1OCC[C@H]1[C@@H](c1cccs1)N2 | 72.2% (inactive) |
| Cc1nc(NC(=O)C2CCCCC2)sc1C | -136% (active) |
| Cc1ccc(NC(=S)N2CCN(c3ncccn3)CC2)cc1C | -84.3% (active) |
| Cn1nnnc1SCC(=O)Nc1nc2ccccc2s1 | -151% (active) |
| COC(=O)Nc1nc2ccc(Sc3ccccc3)cc2[nH]1 | 59.2% (inactive) |
| Cc1cc(C(=O)N/N=C/c2ccc(N3CCOCC3)cc2)c(C)o1 | -87.1% (active) |
| COc1ccc2c(c1)O/C(=C\c1ccccc1O)C2=O | -94.2% (active) |
| CCCc1ccc(OCCNC(=O)c2ccco2)cc1 | -90.6% (active) |
| CS(=O)(=O)C1=NN2C(=N)/C(=C\c3ccc(OCCOc4ccccc4)cc3)C(=O)N=C2S1 | -73.6% (active) |
| O=C1N=C(N2CCCC2)S/C1=C\c1cccc(Br)c1 | -122% (active) |
| Cc1ccc(-c2csc(NC(=O)C3=COCCO3)n2)cc1C | -176% (active) |
| CC(C)[C@@H]1COC(c2cccc(C3=N[C@H](C(C)C)CO3)c2)=N1 | -152% (active) |
| C=CCNc1cnn(-c2ccc(C)cc2)c(=O)c1Cl | -80.9% (active) |
| O=C(COc1ccc([N+](=O)[O-])cc1)Nc1ccc(N2CCCC2)cc1 | -69.6% (active) |
| CNC(=S)N/N=C/c1ccc(N2CCOCC2)s1 | -100% (active) |
| Cc1ccc(C(=O)NNC(=O)c2cccs2)cc1 | -65.9% (active) |
| N/C(=N\OC(=O)c1ccc2c(c1)OCO2)c1ccc(Br)cc1 | -162% (active) |
| O=C(O)C1CCN(C(=O)OCc2ccccc2)CC1 | -142% (active) |
| CCCc1cc(=O)[nH]c(SCC(=O)c2c(N)n(CC(C)C)c(=O)n(C)c2=O)n1 | 88.3% (inactive) |
| COc1ccc(NC(=O)Nc2ccc3nsnc3c2)cc1 | -138% (active) |
| O=C(Nc1cccc(-c2nnc(-c3ccccc3)o2)c1)C1CCCO1 (centres undefined) | -126% (active) |
| c1ccc(-c2ccc(OCCN3CCOCC3)cc2)cc1 | -93.6% (active) |
| Cc1ccnc(NC(=O)c2ccc(NC(=O)c3ccco3)cc2)c1 | -164% (active) |
| NS(=O)(=O)c1ccc(Nc2nc(-c3ccccc3)cs2)cc1 | -117% (active) |
| CCCC1=Nc2cc(C(=O)NCc3ccco3)ccc2Sc2ccccc21 | 87.6% (inactive) |
| Cc1cccc(NC(=O)/C=C/c2ccc3c(c2)OCO3)n1 | -88% (active) |

| SMILES | activity score |
| --- | --- |
| O=C(Cc1cccs1)NCc1cccc(C(F)(F)F)c1 | -110% (active) |
| O=C(CSc1ccccc1)Nc1ccc(NC(=O)c2ccco2)cc1 | -68.2% (active) |
| COc1ccc(C2CC(c3cccs3)=NN2c2ccccc2)cc1 (centres undefined) | -69% (active) |
| COc1ccc(-c2csc(NC3OC(=O)c4ccccc43)n2)cc1 (centres undefined) | -114% (active) |
| Cc1ccc(NC(=O)C(=O)NCc2ccco2)c(C)c1 | -101% (active) |
| CC(c1ccccn1)N(C)C(=O)c1ccc2nc(Cc3cccc(Cl)c3)oc2c1 (centres undefined) | -80.8% (active) |
| COc1ccc(-n2ncc3c(N4CCc5ccccc54)ncnc32)cc1 | -240% (active) |
| Cc1ccc(SCCSc2ncccn2)cc1 | -110% (active) |
| COc1ccc2nc(N3CCCC(O)C3)c(C#N)cc2c1 (centres undefined) | -114% (active) |
| COc1ccc(-c2onc3ccc(C(C)=O)cc23)cc1 | -120% (active) |
| COc1ccc2nc(NC(=O)c3ccc(Br)s3)sc2c1 | -209% (active) |
| Fc1ccc(COc2ccc(-c3nnco3)cc2)cc1 | -126% (active) |
| CCC(=C/c1sc2ccc3ccccc3c2[n+]1C)/C=C1\Sc2ccc3ccccc3c2N1C | -122% (active) |
| O=c1[nH]c(/C=C/c2cccc(Br)c2)nc2ccccc12 | -125% (active) |
| Cc1ccc(-c2csc(-c3c[nH]c4ccccc34)n2)cc1 | -164% (active) |
| CCOC(=O)c1sc(-c2cccc([N+](=O)[O-])c2)cc1N | -129% (active) |
| O=C(Nc1cccc(Cl)c1)OCc1ccccn1 | -131% (active) |
| O=C(CC1Nc2ccccc2NC1=O)Nc1ccccc1 (centres undefined) | -128% (active) |
| CCOC(=O)c1cccc(NC(=O)c2ccc(F)cc2F)c1 | -127% (active) |
| Cc1nonc1NC(=O)CSc1nc2ccccc2cc1C#N | -91.1% (active) |
| CS(=O)(=O)Nc1ccc(C2=NN(S(C)(=O)=O)C(c3cccs3)C2)cc1 (centres undefined) | -69.5% (active) |
| O=C(NC1CCCC1)C(=O)c1c[nH]c2ccccc12 | -81.6% (active) |
| CSc1ccccc1NC(=O)c1cc(C2CC2)on1 | -116% (active) |
| CCC(CC)c1nnc(NC(=O)/C=C/c2ccco2)s1 | -153% (active) |
| COc1cccc(NC(=O)C(=O)c2cn(CC(=O)N3CCOCC3)c3ccccc23)c1 | -77.7% (active) |
| O=S(=O)(Nc1ccc2nc(-c3ccco3)[nH]c2c1)c1ccccc1 | -181% (active) |
